This is a sample that favours compounds with a hit; in the whole collection about 3.2% have one here.
HDAC3 inh – blocks human histone deacetylase 3. actives 0.15% (n = 320,000). recombinant HDAC3, fluorogenic peptide/trypsin coupled, fluorescence. inhibition, % at 8.3 µM. O15379. AID 2718; in the data active = inhibition above about 26%, passing the limit was not always enough; inconclusive = no clear call, values can overlap the other calls
Target sequence (O15379 whole entry, looked up): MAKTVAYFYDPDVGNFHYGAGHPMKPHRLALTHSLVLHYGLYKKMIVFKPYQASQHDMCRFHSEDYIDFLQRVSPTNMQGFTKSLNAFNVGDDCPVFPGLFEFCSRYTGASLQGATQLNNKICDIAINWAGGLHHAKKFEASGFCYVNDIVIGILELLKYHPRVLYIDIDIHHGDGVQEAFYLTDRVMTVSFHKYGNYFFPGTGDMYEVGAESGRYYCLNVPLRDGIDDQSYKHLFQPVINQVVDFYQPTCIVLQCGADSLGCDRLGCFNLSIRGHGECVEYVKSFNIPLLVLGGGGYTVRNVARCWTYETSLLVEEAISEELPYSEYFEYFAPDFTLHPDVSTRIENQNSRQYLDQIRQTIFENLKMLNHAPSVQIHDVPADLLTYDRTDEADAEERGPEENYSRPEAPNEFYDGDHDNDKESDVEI
CHT PAM – allosterically activates the human high affinity choline transporter; actives 0.49% (n = 310,000); CHT-expressing cells, membrane potential dye, choline EC20; stronger effect = higher value; LV-AA mutant CHT in HEK293 cells; B-score at 10 µM;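 active = initial fluorescence not abnormally high and integrated response B-score, plate-corrected, over 3 SD above library mean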
ANO1 block – inhibitors of mouse TMEM16A calcium-activated chloride channel. actives 1.2% (n = 310,000). AID 588511. Q8BHY3. HEK293 TMEM16A/YFP iodide influx fluorescence, ionomycin. normalized B-score (activity score, 25-100; higher = stronger inhibition) at 10 µM;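 active = ratio plate-corrected score three or more library SD toward inhibition, starting fluorescence score within five deviations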;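 also: score derived from kinetic fluorescence span divided by baseline fluorescence per well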
CHT block – inhibitors of human choline transporter CHT | CHT-expressing cells, membrane potential dye, choline response; stronger effect = lower value | B-score at 10 µM | actives 0.86% (n = 310,000) | AID 488975 | Q9GZV3;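 active = B-score over 3 SD under the library average, and starting fluorescence ratio not unusually high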;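 also: choline stimulus applied at its EC90 after an EC20 pre-addition; B-score computed on integrated fluorescence ratio after choline addition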
ANO1 activ – mouse TMEM16A channel activation, primary screen | Q8BHY3 | HEK293 TMEM16A/YFP-H148Q/I152L, iodide quench fluorescence; stronger effect = lower value | B-score at 10 µM | actives 0.3% (n = 340,000);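 active = fluorescence-ratio B-score plate-corrected deviation score at least 3 library SD below zero, with starting fluorescence score within 5 deviations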;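 also: channel opened by trigger with iodide after compound preincubation; score built on the fluorescence ratio of max minus min over baseline; more negative score means more quench and so TMEM16A activation or potentiation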
PHOSPHO1 block – blocks human PHOSPHO1 phosphatase activity | Q8TCT1 | recombinant PHOSPHO1, absorbance phosphatase assay | inhibition, % at 13.3 µM | actives 1.1% (n = 290,000) | AID 1565; in the data active = inhibition above about 60%
Of the large screens only hits and unclear results are named; the others gave an inactive call; ! = not active in a repeat.

CN(C)S(=O)(=O)c1ccc(NC(=O)CCNC(=O)c2ccc([N+](=O)[O-])cc2)cc1	none
CCCC(=O)N1CCN(c2nc(CC(C)C)c3c(c2C#N)CCC3)CC1	CHT PAM 7
O=C(Cn1c(NCCCO)nc2ccccc21)c1ccc(Cl)cc1	none
N=c1n(CCN2CCCCC2)c2ccccc2n1CC(O)COc1ccccc1 (stereo not drawn)	CHT PAM 7.2
Cc1ccccc1-c1nnc(NC(=O)c2ccc(N3C(=O)CCC3=O)cc2)s1	none
O=[N+]([O-])c1cc(C(F)(F)F)ccc1NCCCCNS(=O)(=O)c1ccc(Cl)cc1	none
COc1cc(/C=N/Nc2nc(N3CCCC3)nc(N3CCCC3)n2)ccc1O	HDAC3 inh 38
Cc1ccc(NC(=S)NNC(=O)CCn2cc(C)cn2)cc1	PHOSPHO1 block 69
CCOC(=O)C1(C)/C(=N/Nc2ccc(Cl)cc2)C(=O)C(=O)N1c1ccccc1 (stereo not drawn)	PHOSPHO1 block 103
N#Cc1c(C(F)(F)F)cc(-c2ccco2)nc1SCc1ccncc1	PHOSPHO1 block 82
Cc1onc(-c2c(F)cccc2Cl)c1C(=O)NNC(=O)C1CCN(Cc2cccc(F)c2)CC1	none
COc1ccc(-n2nc(C(=O)NCC(=O)Nc3cccc(Cl)c3)c3ccccc3c2=O)cc1OC	ANO1 block 25
CC(C)Oc1ccc(N2CC(C(=O)NC3=NCCS3)CC2=O)cc1 (stereo not drawn)	PHOSPHO1 block 64
O=C(Nc1ccc(Br)c(C(F)(F)F)c1)c1ccc(C(F)(F)F)cc1	HDAC3 inh inconclusive, ANO1 activ -13
N#Cc1nc(-c2ccc(OCc3ccccc3)cc2)oc1NCCN1CCOCC1	none (no result: ANO1 activ)
CCCc1nn2c(=O)cc(COc3ccc(NC(=O)c4ccco4)cc3)nc2s1	PHOSPHO1 block 63.6
CCN(CC)C(=O)CC(c1ccc(OC)cc1)c1c(O)cc(OC)cc1OC (stereo not drawn)	ANO1 activ -9.9
Cc1nn(CCOc2ccccc2)c(=O)n1-c1ccc(F)cc1	none
Cc1cccc(OCc2nnc(SCC(=O)NCCc3ccccc3)o2)c1	none
O=C(CC(C(=O)O)c1ccccc1)Nc1ccccc1 (stereo not drawn)	none
O=S(=O)(CC(O)COc1ccccc1Cl)c1ccccc1 (stereo not drawn)	PHOSPHO1 block 66.1
CCC(=O)Nc1nc2ccc([N+](=O)[O-])cc2s1	none
O=C(Nc1nc(-c2ccccn2)cs1)c1ccc([N+](=O)[O-])o1	PHOSPHO1 block 92.7
CCCCn1c2c(c(=N)c3ccccc31)CCC2	none
CC(=O)Nc1ccc(C(=O)Cn2nnc3ccccc3c2=O)cc1	none
Clc1cccc(-c2ccnc3nc(-n4cccc4)nn23)c1	none
O=C(NCCCN1CCOCC1)c1ccc(NS(=O)(=O)c2cccc([N+](=O)[O-])c2)cc1	none (no result: PHOSPHO1 block)
CCc1cc(C(=O)N2CCc3c([nH]c4ccccc34)C2c2ccc(OC)cc2F)no1 (stereo not drawn)	none
CCCC(C(=O)O)N1C(=O)/C(=C/c2cccn2C)SC1=S (stereo not drawn)	none
O=C(C1CCC(=O)N(C2CCCC2)C1)N1CCN(Cc2cccc(F)c2)CC1 (stereo not drawn)	PHOSPHO1 block 75.1
CN1C(=O)Cc2cc(S(=O)(=O)NCCc3ccccc3)ccc21	none
CCc1ccc(/C=C/c2c([N+](=O)[O-])c(=O)n(C)c(=O)n2C)cc1	none
CN(CCNC(=O)c1ccc(CS(=O)(=O)c2c(Cl)cccc2Cl)o1)CCc1ccccc1	PHOSPHO1 block 65
CC(C(=O)Nc1cccnc1)c1ccc([N+](=O)[O-])cc1 (stereo not drawn)	none
CCOc1cc(CNCc2ccncc2)cc(Br)c1OCc1ccc(F)cc1	ANO1 block 100
CN1CCN(CC(=O)N2c3ccccc3Sc3ccccc32)CC1	none
CCOc1ccc(-c2cc(C(=O)NCCCN3CCOCC3)c3ccccc3n2)cc1	none
CCCc1c(-c2ccc(O)cc2)nn(-c2ccc(O)cc2)c1-c1ccc(O)cc1	ANO1 block 100
Cc1c(NC(=O)CSc2nnc3c4ccccc4n(CCc4ccccc4)c3n2)c(=O)n(-c2ccccc2)n1C	PHOSPHO1 block 64
CSc1nc2ccccc2n1CC(=O)Nc1cc(C(F)(F)F)ccc1N1CCOCC1	none
Cc1ccc(-c2nc(=S)c3c(n2Cc2ccco2)CC(C)(C)OC3)cc1	CHT PAM 12
CCN(CC)CCn1c(=S)[nH]c2ccc(Cl)cc2c1=O	PHOSPHO1 block 78
CCOc1ccc(NC(=O)CC2SC(=O)N(c3ccccc3)C2=O)cc1 (stereo not drawn)	HDAC3 inh 39.7
CC(=O)c1c(N)[nH]c(-c2ccccc2)nc1=S	none
Cc1ccccc1CS(=O)(=O)c1nnc([C@H](CC(C)C)NC(=O)OC(C)(C)C)o1	HDAC3 inh 38
O=C1c2ccccc2-c2onc3ccc(N4CCCC4)c1c23	ANO1 activ -8.3 (no result: HDAC3 inh, CHT PAM, ANO1 block, CHT block)
CN(CCC1CCOCC1)C(=O)C1CCC(=O)N(CCc2ccc(Cl)cc2)C1 (stereo not drawn)	none
O=C(Nc1ccccc1C(=O)Nc1nnc(C(F)(F)F)s1)c1ccccc1	ANO1 block 100, ANO1 activ -6.2
NC(=S)N/N=C\c1ccc(-c2cccc(Cl)c2Cl)o1	PHOSPHO1 block 95
O=C(Nc1ccc(OCC(F)(F)C(F)F)c(C(F)(F)F)c1)c1ccc(Cl)cc1	ANO1 block 100 (no result: PHOSPHO1 block)
c1ccc(-c2csc3nnc(SCc4ccc5c(c4)OCCO5)n23)cc1	ANO1 block 25
CC1=C(C(=O)OCc2ccc3c(c2)OCO3)C(c2ccc(O)c([N+](=O)[O-])c2)NC(=O)N1 (stereo not drawn)	none
C1=CC2C3C=CC(C3)C2C1 (stereo not drawn)	none (no result: CHT PAM, ANO1 block, CHT block, PHOSPHO1 block)
CCc1cc2c(CN3CCN(C)CC3)cc(=O)oc2cc1O	none (no result: HDAC3 inh)
COc1cccc(-n2ccnc2SCC(=O)Nc2ccccc2)c1	none
Cc1ccccc1C(=O)N1CCC(C(=O)Nc2nc3ccc(F)cc3s2)CC1	ANO1 block 25 (no result: HDAC3 inh, PHOSPHO1 block)
C/C(=N\NC(=O)CCc1ccccc1)C1C(=O)c2ccccc2C1=O	none
CCN(C(=O)c1ccc2c(=O)n3c(nc2c1)CCCCC3)c1cc(OC)ccc1OC	PHOSPHO1 block 64.9
COc1ccc(-c2csc(Nc3ccccn3)n2)cc1OC	HDAC3 inh inconclusive, ANO1 block 25
CSc1cccc(NC(=O)NNC(=O)C2CCN(S(=O)(=O)N(C)C)CC2)c1	none
C/C=C(/C)C(=O)OC1CC(C)(C)C[C@H]2C3=CC[C@@H]4[C@@]5(C)CCC(O[C@@H]6O[C@@H](C(=O)O)[C@@H](O)C(O[C@@H]7OC[C@H](O)[C@@H](O)[C@@H]7O[C@@H]7OC(CO)C(O)[C@@H](O)[C@@H]7O)C6O[C@@H]6OC(CO)C(O)C(O)C6O)[C@@](C)(CO)[C@@H]5CC[C@]4(C)[C@]3(C)CC(O)[C@@]12CO (stereo partly drawn)	ANO1 activ -37 (no result: CHT PAM, ANO1 block, CHT block, PHOSPHO1 block)
N#Cc1ccc(CSc2nnc3[nH]c(=O)cc(N)n23)cc1	none
CN(Cc1cccc(-n2cccn2)c1)C(=O)CCc1nnc(C2CCCCC2)o1	ANO1 activ -6.37
CC(C)(C)OC(=O)N[C@@H](Cc1ccccc1)c1nnc(S(=O)(=O)Cc2cccc(F)c2)o1	HDAC3 inh 69 (no result: ANO1 activ)
CCOC(=O)C(C)On1c(-c2cccc(Cl)c2)nc2ccc([N+](=O)[O-])cc21 (stereo not drawn)	ANO1 block 100
O=C(CSc1ncnc2[nH]ncc12)Nc1cccc(Oc2ccccc2)c1	none

High-throughput results (PubChem BioAssay)
